Laboratory results taken from the supplement of paper PMC10849652.
Of roughly 7,900 targets only a part is listed; those with a hit were picked by preference. About 0.6% of all pairs of compound and target were hits. Values without a mark were called inactive.

How the values were obtained:
Assay in all cases: log2 fold change, soluble protein after heating vs DMSO (PISA); higher = thermal stabilisation; K562 cells, 10 uM, 30 min; active = over 0.2 and 3.5 SD of the protein, either way, in both replicates (recomputed)
erlotinib = compound: C#Cc1cccc(Nc2ncnc3cc(OCCOC)c(OCCOC)cc23)c1 [erlotinib]
Method in brief: (§1)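 Soluble protein was quantified by TMTpro 16plex LC-MS/MS after channel sums were equalised. It was obtained as the supernatant after 21,000xg for 90 min from pooled aliquots of K562 cells (2×10^6 cells/mL, 10 μM compound, 30 min) heated for 3 min across 48°C-58°C and extracted in PBS with 0.5% NP-40 at 4°C. Thermal stability values are relative to control samples and come from duplicates. They are given as log2 fold changes.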

[1] = compound: C/C(=N\NC(=O)C1=CC(=CC=C1)S(=O)(=O)N2CCOCC2)/C3=C(C=CC(=C3)Cl)O
Method in brief: as §1

[2] = compound: C1=CC(=C(C=C1Cl)C2=NC3=NC=CN=C3C(=N2)NC4=CC=NC=C4)F
Method in brief: as §1

[3] = compound: C1=CC(=CC=C1C2=NC3=C(N2)C=C(C=C3)C(=O)N)OC4=CC=C(C=C4)Cl
Method in brief: as §1

[4] = compound: C1=CC2=C(C=CC(=C2)/C=C\3/C(=O)NC(=NCC4=CC=CS4)S3)N=C1
Method in brief: as §1

[5] = compound: C1=CC2=NC=CN=C2C=C1/C=C/3\C(=O)NC(=O)S3
Method in brief: as §1

[6] = compound: C1=CC=C(C=C1)C2=NC(=C(N2)C3=CC=NC=C3)C4=CC(=C(C=C4)Cl)O
Method in brief: as §1

[7] = compound: C1=CC=C2C(=C1)C3=NNC4=CC=CC(=C43)C2=O
Method in brief: as §1

[8] = compound: C1CCN(C1)C(=O)NC2=CC=CC(=C2)NC3=NC=C(C(=N3)NCCC4=CN=CN4)Br
Method in brief: as §1

[9] = compound: C1CN(CCC1(CC2=CC=C(C=C2)Cl)N)C3=NC=NC4=C3C=CN4
Method in brief: as §1

IRAK-1-4 Inhibitor I = compound: C1COCCN1CCN2C3=CC=CC=C3N=C2NC(=O)C4=CC(=CC=C4)[N+](=O)[O-] [IRAK-1-4 Inhibitor I]
Method in brief: as §1

ibrutinib = compound: C=CC(=O)N1CCC[C@@H](n2nc(-c3ccc(Oc4ccccc4)cc3)c3c(N)ncnc32)C1 [ibrutinib]
Method in brief: as §1

[10] = compound: CC(=O)c1cnc2ccc(-c3cc(Cl)c(O)c(Cl)c3)nc2c1N[C@H]1CC[C@H](CN(C)C)CC1
Method in brief: as §1

ralimetinib = compound: CC(C)(C)Cn1c(N)nc2ccc(-c3[nH]c(C(C)(C)C)nc3-c3ccc(F)cc3)nc21 [ralimetinib]
Method in brief: as §1

[11] = compound: CC(C)(O)CC(=O)NCCn1ccc2ncnc(Nc3ccc(Oc4cccc(C(F)(F)F)c4)c(Cl)c3)c21
Method in brief: as §1

[12] = compound: CC(C)C1=C2N=C(C=C(N2N=C1)NCC3=CC=CC=C3)NCCCCCCN
Method in brief: as §1

[13] = compound: CC(C)C[C@@H](C=O)NC(=O)[C@H](CC(C)C)NC(=O)[C@H](CC(C)C)NC(=O)OCc1ccccc1
Method in brief: as §1

pinometostat = compound: CC(C)N(C[C@H]1O[C@@H](n2cnc3c(N)ncnc32)[C@H](O)[C@@H]1O)[C@H]1C[C@@H](CCc2nc3cc(C(C)(C)C)ccc3[nH]2)C1 [pinometostat]
Method in brief: as §1

[14] = compound: CC1=C(C(CC(=O)N1)C2=CC=C(C=C2)C(F)(F)F)C(=O)NC3=C(C=C4C(=C3)C=NN4)F
Method in brief: as §1

[15] = compound: CC1=C(C2=C(C=C1)C(=O)C3=CC=CC=C3N2CCCN)C
Method in brief: as §1

UniProt P49336, sequence (P49336 whole entry, looked up): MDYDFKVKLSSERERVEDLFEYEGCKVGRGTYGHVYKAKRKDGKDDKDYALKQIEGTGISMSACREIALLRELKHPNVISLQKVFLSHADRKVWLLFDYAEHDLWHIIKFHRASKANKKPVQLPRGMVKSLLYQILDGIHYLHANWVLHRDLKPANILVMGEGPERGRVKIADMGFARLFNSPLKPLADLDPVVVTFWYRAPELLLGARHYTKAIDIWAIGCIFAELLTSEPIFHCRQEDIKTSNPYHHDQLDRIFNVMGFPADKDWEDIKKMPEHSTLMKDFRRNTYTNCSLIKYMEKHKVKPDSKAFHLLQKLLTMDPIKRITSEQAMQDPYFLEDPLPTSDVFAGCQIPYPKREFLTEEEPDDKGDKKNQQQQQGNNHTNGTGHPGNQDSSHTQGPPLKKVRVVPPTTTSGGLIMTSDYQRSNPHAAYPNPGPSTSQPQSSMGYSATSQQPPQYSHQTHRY
UniProt Q9NZN8, sequence (Q9NZN8 whole entry, looked up): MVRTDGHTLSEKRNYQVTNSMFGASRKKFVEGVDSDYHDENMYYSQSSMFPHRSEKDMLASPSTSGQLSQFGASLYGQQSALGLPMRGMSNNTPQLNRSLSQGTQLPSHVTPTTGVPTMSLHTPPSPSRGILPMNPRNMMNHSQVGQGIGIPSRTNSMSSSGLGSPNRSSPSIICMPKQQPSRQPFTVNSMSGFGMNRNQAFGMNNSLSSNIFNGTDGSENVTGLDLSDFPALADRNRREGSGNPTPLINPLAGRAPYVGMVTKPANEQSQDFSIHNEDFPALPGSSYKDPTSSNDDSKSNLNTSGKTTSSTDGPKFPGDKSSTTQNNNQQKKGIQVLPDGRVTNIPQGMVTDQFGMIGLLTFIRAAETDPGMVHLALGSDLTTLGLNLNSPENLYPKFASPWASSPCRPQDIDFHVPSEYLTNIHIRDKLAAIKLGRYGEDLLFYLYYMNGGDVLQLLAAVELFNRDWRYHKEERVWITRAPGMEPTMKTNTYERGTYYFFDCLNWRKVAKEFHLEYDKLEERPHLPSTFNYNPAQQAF
UniProt O43405, sequence (O43405 whole entry, looked up): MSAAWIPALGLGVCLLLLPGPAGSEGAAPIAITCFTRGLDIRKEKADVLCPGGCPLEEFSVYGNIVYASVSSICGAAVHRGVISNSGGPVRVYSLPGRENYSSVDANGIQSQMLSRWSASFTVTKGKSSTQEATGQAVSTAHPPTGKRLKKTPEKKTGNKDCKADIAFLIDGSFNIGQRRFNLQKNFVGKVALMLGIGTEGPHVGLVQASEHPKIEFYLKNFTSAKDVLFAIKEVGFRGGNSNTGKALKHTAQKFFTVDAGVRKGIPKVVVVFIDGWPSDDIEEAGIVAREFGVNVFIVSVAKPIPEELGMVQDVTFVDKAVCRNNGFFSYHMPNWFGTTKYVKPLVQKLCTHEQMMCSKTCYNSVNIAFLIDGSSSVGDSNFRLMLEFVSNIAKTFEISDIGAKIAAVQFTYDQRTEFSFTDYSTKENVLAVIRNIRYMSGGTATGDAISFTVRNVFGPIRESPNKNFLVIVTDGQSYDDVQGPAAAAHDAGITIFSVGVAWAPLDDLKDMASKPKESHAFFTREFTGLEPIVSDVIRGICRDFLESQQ
UniProt Q9Y3X0, sequence (Q9Y3X0 whole entry, looked up): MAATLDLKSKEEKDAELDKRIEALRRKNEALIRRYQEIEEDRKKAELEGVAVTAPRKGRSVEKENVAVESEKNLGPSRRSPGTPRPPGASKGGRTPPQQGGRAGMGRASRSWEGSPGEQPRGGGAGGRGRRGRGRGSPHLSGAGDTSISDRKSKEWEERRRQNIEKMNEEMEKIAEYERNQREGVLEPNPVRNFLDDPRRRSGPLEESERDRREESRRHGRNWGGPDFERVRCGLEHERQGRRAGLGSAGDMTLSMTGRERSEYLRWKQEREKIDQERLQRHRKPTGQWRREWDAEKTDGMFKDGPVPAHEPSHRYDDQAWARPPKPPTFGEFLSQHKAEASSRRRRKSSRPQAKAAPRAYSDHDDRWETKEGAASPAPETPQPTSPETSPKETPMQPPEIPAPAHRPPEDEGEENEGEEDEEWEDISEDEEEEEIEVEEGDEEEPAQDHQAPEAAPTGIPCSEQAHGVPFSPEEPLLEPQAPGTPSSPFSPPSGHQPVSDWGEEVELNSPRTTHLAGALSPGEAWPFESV
UniProt Q86X95, sequence (Q86X95 whole entry, looked up): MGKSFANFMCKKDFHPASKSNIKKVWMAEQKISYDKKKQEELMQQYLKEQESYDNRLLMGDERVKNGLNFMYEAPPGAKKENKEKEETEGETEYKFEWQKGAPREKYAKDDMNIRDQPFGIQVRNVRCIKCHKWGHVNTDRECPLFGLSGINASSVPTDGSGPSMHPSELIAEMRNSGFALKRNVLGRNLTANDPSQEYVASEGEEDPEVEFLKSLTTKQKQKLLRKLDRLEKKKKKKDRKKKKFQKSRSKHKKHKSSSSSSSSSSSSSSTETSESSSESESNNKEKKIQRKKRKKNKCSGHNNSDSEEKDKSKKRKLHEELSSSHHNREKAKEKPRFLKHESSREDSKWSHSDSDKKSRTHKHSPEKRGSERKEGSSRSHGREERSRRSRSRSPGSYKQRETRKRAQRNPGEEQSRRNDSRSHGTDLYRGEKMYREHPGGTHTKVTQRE
UniProt Q14004, sequence (Q14004 whole entry, looked up): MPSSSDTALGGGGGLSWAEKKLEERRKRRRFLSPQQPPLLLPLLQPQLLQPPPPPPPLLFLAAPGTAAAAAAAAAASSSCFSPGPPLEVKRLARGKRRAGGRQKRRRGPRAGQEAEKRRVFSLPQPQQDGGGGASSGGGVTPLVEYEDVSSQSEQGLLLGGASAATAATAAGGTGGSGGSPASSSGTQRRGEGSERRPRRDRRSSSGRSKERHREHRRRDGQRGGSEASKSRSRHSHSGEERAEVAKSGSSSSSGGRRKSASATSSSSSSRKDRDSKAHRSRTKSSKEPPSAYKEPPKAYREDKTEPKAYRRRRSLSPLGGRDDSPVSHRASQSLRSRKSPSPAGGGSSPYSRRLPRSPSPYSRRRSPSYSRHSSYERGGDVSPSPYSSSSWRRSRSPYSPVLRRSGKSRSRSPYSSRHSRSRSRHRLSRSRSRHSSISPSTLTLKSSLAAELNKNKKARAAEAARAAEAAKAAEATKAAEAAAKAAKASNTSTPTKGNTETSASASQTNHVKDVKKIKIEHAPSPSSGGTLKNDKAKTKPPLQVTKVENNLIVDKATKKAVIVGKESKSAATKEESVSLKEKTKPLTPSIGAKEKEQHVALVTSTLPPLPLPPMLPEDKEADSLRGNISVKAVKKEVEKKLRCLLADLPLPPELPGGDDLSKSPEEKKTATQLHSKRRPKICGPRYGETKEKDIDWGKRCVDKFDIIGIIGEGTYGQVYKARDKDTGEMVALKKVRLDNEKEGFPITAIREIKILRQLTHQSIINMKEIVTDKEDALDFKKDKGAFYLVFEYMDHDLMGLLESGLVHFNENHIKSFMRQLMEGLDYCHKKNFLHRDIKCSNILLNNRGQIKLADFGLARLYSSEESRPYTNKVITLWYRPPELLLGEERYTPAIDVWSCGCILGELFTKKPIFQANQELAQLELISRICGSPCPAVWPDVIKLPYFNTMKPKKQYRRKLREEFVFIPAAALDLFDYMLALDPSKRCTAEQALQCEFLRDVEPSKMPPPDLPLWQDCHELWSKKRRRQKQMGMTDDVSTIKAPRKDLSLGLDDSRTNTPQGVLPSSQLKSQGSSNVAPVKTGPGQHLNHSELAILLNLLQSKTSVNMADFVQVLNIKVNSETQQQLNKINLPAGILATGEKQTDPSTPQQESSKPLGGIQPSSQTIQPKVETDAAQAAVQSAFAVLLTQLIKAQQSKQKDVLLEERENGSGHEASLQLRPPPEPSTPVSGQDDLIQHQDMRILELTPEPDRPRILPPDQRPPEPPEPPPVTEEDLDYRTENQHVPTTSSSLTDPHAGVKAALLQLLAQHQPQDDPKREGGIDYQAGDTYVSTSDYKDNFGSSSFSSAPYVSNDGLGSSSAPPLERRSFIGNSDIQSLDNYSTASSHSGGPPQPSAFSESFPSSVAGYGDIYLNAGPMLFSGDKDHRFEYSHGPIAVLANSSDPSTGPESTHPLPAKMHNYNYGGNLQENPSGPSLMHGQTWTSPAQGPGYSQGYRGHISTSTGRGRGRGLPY
UniProt Q96JB5, sequence (Q96JB5 whole entry, looked up): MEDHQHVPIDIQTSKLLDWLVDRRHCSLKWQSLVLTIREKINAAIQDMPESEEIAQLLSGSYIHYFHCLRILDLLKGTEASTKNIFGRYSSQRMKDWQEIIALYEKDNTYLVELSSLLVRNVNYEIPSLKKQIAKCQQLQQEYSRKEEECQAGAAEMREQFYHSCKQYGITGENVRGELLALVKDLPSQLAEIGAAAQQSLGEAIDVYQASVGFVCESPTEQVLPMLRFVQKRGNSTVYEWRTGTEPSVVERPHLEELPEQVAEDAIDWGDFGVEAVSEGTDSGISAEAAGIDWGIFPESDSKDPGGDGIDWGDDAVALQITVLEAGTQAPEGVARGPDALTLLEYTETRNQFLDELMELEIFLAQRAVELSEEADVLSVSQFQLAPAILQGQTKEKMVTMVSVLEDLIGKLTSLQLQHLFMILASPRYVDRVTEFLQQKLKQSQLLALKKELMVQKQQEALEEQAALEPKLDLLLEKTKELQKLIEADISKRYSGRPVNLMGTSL
UniProt P41240, sequence (P41240 whole entry, looked up): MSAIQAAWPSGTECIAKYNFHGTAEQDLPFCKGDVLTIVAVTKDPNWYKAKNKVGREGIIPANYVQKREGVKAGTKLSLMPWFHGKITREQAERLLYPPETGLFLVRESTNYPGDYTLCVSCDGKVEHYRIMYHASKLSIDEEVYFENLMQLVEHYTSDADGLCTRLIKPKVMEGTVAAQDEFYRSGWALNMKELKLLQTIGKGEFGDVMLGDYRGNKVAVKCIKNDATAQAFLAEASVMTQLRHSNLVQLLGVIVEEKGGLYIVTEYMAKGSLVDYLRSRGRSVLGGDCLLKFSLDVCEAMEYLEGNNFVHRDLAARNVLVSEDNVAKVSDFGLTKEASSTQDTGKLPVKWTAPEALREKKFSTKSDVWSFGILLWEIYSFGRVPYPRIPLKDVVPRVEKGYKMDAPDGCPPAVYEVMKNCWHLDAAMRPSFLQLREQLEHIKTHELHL

Target	log2 fold change (erlotinib)	log2 fold change [1]	log2 fold change [2]	log2 fold change [3]	log2 fold change [4]	log2 fold change [5]	log2 fold change [6]	log2 fold change [7]	log2 fold change [8]	log2 fold change [9]	log2 fold change (IRAK-1-4 Inhibitor I)	log2 fold change (ibrutinib)	log2 fold change [10]	log2 fold change (ralimetinib)	log2 fold change [11]	log2 fold change [12]	log2 fold change [13]	log2 fold change (pinometostat)	log2 fold change [14]	log2 fold change [15]
COX5B (UniProt P10606)	-0.068	0.062	0.16	-0.041	0.032	0.03	0.114	-0.023	-0.067	-0.003	0.008	-0.012	-0.079	0	0.106	0.428 (active)	-0.082	-0.071	0.003	0.204
CMTR1 (UniProt Q8N1G2)	-0.005	0.105	0.031	0.013	0.048	0.012	0.012	0.036	0.01	0.018	-0.007	-0.011	-0.014	-0.026	-0.024	-0.011	-0.002	-0.029	-0.007	0.169
CLPX (UniProt O76031)	-0.062	0.056	0.01	0.004	-0.009	0.036	-0.008	-0.034	-0.03	-0.003	0.002		0.006	-0.03	-0.02	0.048	-0.055	-0.026	0.004	0.012
CLUH, A0A494C0R8	-0.008	-0.081	0.253	-0.107	0.127	0.235	-0.081	0.03	0.07	0.05	-0.016		0.508 (active)	-0.125	-0.231	-0.257	0.199	-0.044	-0.058	0.046
CNOT2 (UniProt Q9NZN8)	0.043	0.059	0.009	-0.024	0.016	0.045	-0.031	-0.042	-0.019	-0.034	0.112	0.013	-0.045	-0.027	-0.038	-0.112	0.013	0.05	-0.005	0.059
CSK (UniProt P41240)	0.023	0.031	-0.038	0.005	0.056	-0.022	0.024	-0.02	-0.034	-0.05	-0.016	0.074	0.111	0.011	-0.034	-0.131	0.031	0	-0.016	-0.011
CDK13 (UniProt Q14004)	-0.064	0.039	-0.147	0.028	-0.126	-0.014	-0.012	-0.212	-0.006	-0.129	-0.05	0.024	-0.52 (active)	0.199	0.031	-0.171	0.081	0.043	0.013	-0.017
CLCN7 (UniProt P51798)	0.079	0.047	0.075	-0.008	0.023	0.063	0.076	-0.05	0.016	0.001	-0.01		-0.005	-0.055	-0.08	-0.91 (active)	0	-0.051	0.04	-0.092
COCH (UniProt O43405)	-0.083	-0.028	-0.044	0.007	-0.098	0.007	-0.002	-0.072	-0.043	-0.101	0.001	0.058	0.045	0.041	0.331 (active)	0.021	-0.019	0.043	-0.072	-0.353
CDK8 (UniProt P49336)	-0.098	-0.094	-0.161	0.028	-0.023	0.102	-0.087	0.287	-0.044	0.034	0.006	-0.011	0.487 (active)	-0.174	-0.15	-0.067	0.096	-0.057		-0.005
CPT1A (UniProt P50416)	-0.008	0.042	-0.111	0.008	-0.028	-0.096	0	0.081	-0.055	0.076	-0.163	-0.024	-0.103	0.05	0.049	0.195	-0.03	0.06	-0.109	-0.047
CIR1 (UniProt Q86X95)	-0.008	-0.035	-0.254	0.055	-0.054	-0.029	-0.144	-0.016	-0.008	0.002	-0.023	0.121	-0.05	0.083	0.128	0.198	0.175	0.169		0.022
CCDC9 (UniProt Q9Y3X0)	0.017	-0.116	-0.036	0.047	-0.045	0.034	0.027	-0.02	0.062	0.034	-0.05	0.078	0.173	0.031	0.053	0.105	0.087	-0.024	0.021	0.296 (active)
COASY isoform 2 (UniProt Q13057)	-0.022	0.1	0.042	-0.067	0.032	0.01	0.076	0.043	-0.011	0.092	0.039	0.004	-0.016	-0.032	-0.063	0.037	-0.02	0.005	-0.018	0.079
CDK5RAP3 isoform 4 (UniProt Q96JB5)	0.089	0.027	0.042	-0.017	0.01	0.023	0.033	0.041	-0.003	-0.068	-0.051	-0.068	-0.005	-0.015	-0.062	-0.056	-0.002	0.017	-0.031	0.009
